# Source: the supplement of paper PMC8866396
# Structures can show the parent of a compound that is named as a salt. ± gives the standard deviation of the averaged measurements.
# What was measured:
# [1] = system: IL-6-GFP PC-9GR; assay: cell viability (CCK-8 OD) relative to DMSO control (fraction of control); higher = more viable cells; conditions: compound concentration: 10 uM; treatment time: 48 h
# Summary of the method: (§1)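 PC-9 and PC-9GR lung cancer cells overexpressing IL-6-GFP from a lentiviral construct were plated at 3000 cells/well in 96-well plates. Each compound from a purchased 510-compound library was added at a final 10 μM for 48 h, with a parallel plate set used for GFP imaging. Viability was measured by CCK-8 absorbance and expressed as each well's optical density divided by the vehicle (DMSO) control well, from two independent replicates.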
# [2] = system: IL-6-GFP PC-9; assay: as above; conditions: compound concentration: 10 uM; treatment time: 48 h
# Summary of the method: as §1
Compound,cell viability [1],cell viability [2]
COc1ccc2cc(C(C)C(=O)[O-])ccc2c1.[Na+] (stereo not drawn) [Naproxen Sodium],1.36 ± 0.035,1.16 ± 0.16
COc1ccc(-c2cc(=S)ss2)cc1 [Anethole trithione],0.868 ± 0.15,1.17 ± 0.031
CC12CCC(CC1=O)C2(C)C (stereo not drawn) [Camphor],1.24 ± 0.3,0.786 ± 0.061
"Cc1c(C(=O)Nc2ccc(N3CC(C)OC(C)C3)nc2)cccc1-c1ccc(OC(F)(F)F)cc1 (stereo not drawn) [Sonidegib (Erismodegib, NVP-LDE225)]",1.05 ± 0.049,1.0769 ± 0.001
CC(C)c1nc(CN(C)C(=O)NC(CCN2CCOCC2)C(=O)NC(CCC(Cc2ccccc2)NC(=O)OCc2cncs2)Cc2ccccc2)cs1 (stereo not drawn) [Cobicistat (GS-9350)],0.989 ± 0.11,1.14 ± 0.22
O=C(/C=C/c1ccc(O)c(O)c1)OC(Cc1ccc(O)c(O)c1)C(=O)O (stereo not drawn) [Rosmarinic acid],1.12 ± 0.24,1.14 ± 0.059
O=S(=O)([O-])CCS.[Na+] [Mesna],1.23 ± 0.2,0.95 ± 0.07
O=c1[nH]c(=O)n(C2CCCO2)cc1F (stereo not drawn),1.11 ± 0.023,1.01 ± 0.013
CNCC(O)c1ccc(O)c(O)c1.O=C(O)C(O)C(O)C(=O)O (stereo not drawn) [Epinephrine bitartrate],1.17 ± 0.15,1.2 ± 0.022
CC/C(=C(/CC)c1ccc(O)cc1)c1ccc(O)cc1 [Diethylstilbestrol],1.13 ± 0.038,1.18 ± 0.19
CONC(=O)Nc1ccc(-c2sc3c(c2CN(C)C)c(=O)n(-c2ccc(OC)nn2)c(=O)n3Cc2c(F)cccc2F)cc1 [Relugolix],1.41 ± 0.42,1.01 ± 0.17
CC(C)CC(NC(=O)C(Cc1ccccc1)NC(=O)c1cnccn1)B(O)O (stereo not drawn) [Bortezomib (PS-341)],0.105 ± 0.11,0.14 ± 0.057
CCOc1ccc(NC(C)=O)cc1 [Phenacetin],1.24 ± 0.33,1.09 ± 0.054
Cc1nnc(C(=O)NC(C)(C)c2nc(C(=O)NCc3ccc(F)cc3)c(O)c(=O)n2C)o1 [Raltegravir (MK-0518)],1.21 ± 0.063,1.39 ± 0.3
"COc1ccc2cc1Oc1ccc(cc1)CC1c3cc(c(OC)cc3CCN1C)Oc1c(O)c(OC)cc3c1C(C2)N(C)CC3 (single isomer, unassigned; (+)) [(+)-Fangchinoline]",0.731 ± 0.36,0.678 ± 0.23
Nc1cc(C(Cl)=C(Cl)Cl)c(S(N)(=O)=O)cc1S(N)(=O)=O [Clorsulon],1.21 ± 0.16,1.08 ± 0.11
CCOC(=O)OC1(C(=O)OCCl)CCC2C3CCC4=CC(=O)C=CC4(C)C3C(O)CC21C (stereo not drawn) [Loteprednol etabonate],1.21 ± 0.051,0.944 ± 0.063
CC1CNc2c(cccc2S(=O)(=O)NC(CCCNC(=N)N)C(=O)N2CCC(C)CC2C(=O)O)C1.O (stereo not drawn) [Argatroban Monohydrate],1.49 ± 0.35,1.12 ± 0.23
C=C(NC(=O)C(=C)NC(=O)c1csc(C2=NC3c4csc(n4)C4NC(=O)c5csc(n5)C(C(C)(O)C(C)O)NC(=O)C5CSC(=N5)/C(=C/C)NC(=O)C(C(C)O)NC(=O)c5csc(n5)C3(CC2)NC(=O)C(C)NC(=O)C(=C)NC(=O)C(C)NC(=O)C(C(C)CC)NC2C=Cc3c(C(C)O)cc(nc3C2O)C(=O)OC4C)n1)C(N)=O (stereo not drawn) [Thiostrepton],0.184 ± 0.083,0.412 ± 0.15
Cc1cn(-c2cc(NC(=O)c3ccc(C)c(Nc4nccc(-c5cnccn5)n4)c3)cc(C(F)(F)F)c2)cn1 [Radotinib],0.7942 ± 0.0035,1.1 ± 0.038
CC(C)CC(NC(=O)CNC(=O)c1cc(Cl)ccc1Cl)B1OC(=O)CC(CC(=O)O)(C(=O)O)O1 (stereo not drawn) [Ixazomib Citrate (MLN9708)],0.316 ± 0.3,0.339 ± 0.12
CN(N=O)C(=O)NC1C(O)OC(CO)C(O)C1O (stereo not drawn) [Streptozotocin (STZ)],1.23 ± 0.087,0.636 ± 0.052
Cc1nc(-c2ccc(OCC(C)C)c(C#N)c2)sc1C(=O)O [Febuxostat],1.38 ± 0.24,1.12 ± 0.27
COC(c1ccccc1)(c1ccccc1)C(Oc1nc(C)cc(C)n1)C(=O)O (stereo not drawn) [Ambrisentan],1.22 ± 0.077,1.25 ± 0.37
CCOC(=O)N1CCC(=C2c3ccc(Cl)cc3CCc3cccnc32)CC1 [Loratadine],1.12 ± 0.032,0.934 ± 0.18
CN1C(C(=O)Nc2ccccn2)=C(O)c2sc(Cl)cc2S1(=O)=O [Lornoxicam],0.71 ± 0.3,1.1 ± 0.23
COC(=O)c1cc(OC)c2c(c1-c1c(CO)cc(OC)c3c1OCO3)OCO2 [Bicyclol],1.16 ± 0.29,0.934 ± 0.097
COc1ccc2c(c1)nc(S(=O)Cc1ncc(C)c(OC)c1C)[n]2[Na] (stereo not drawn) [Omeprazole Sodium],0.872 ± 0.13,0.963 ± 0.16
COc1ccc2cc1Oc1ccc(cc1)CC1c3c(cc4c(c3Oc3cc5c(cc3OC)CCN(C)C5C2)OCO4)CCN1C (stereo not drawn) [Cepharanthine],0.8242 ± 0.0069,0.73 ± 0.15
